Source: article PMC5540273 (PLoS ONE, 2017)

Assays:
Details in all cases: concentration: 1 μM, replicates: in singlicate; n = 1
[1] = tested on: PIP5K1A
[2] = tested on: PIP5K1C
[3] = tested on: PIP5K2B
[4] = tested on: T1, PIP5K2C
T1 construct: gene PIP4K2C

[5] = tested on: T2, PKAC-alpha
T2 construct: gene PRKACA

[6] = tested on: T3, PKAC-beta
T3 construct: gene PRKACB

[7] = tested on: PKMYT1
[8] = tested on: PKN1
[9] = tested on: PKN2
[10] = tested on: PLK1
[11] = tested on: PLK2
[12] = tested on: PLK3
[13] = tested on: PLK4
[14] = tested on: PRKCD
[15] = tested on: PRKCE
[16] = tested on: PRKCH
[17] = tested on: PRKCI
[18] = tested on: PRKCQ
[19] = tested on: PRKD1
[20] = tested on: PRKD2
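Further: KINOMEscan kinase panel screen.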

SMILES	%Inh [1]	%Inh [2]	%Inh [3]	%Inh [4]	%Inh [5]	%Inh [6]	%Inh [7]	%Inh [8]	%Inh [9]	%Inh [10]	%Inh [11]	%Inh [12]	%Inh [13]	%Inh [14]	%Inh [15]	%Inh [16]	%Inh [17]	%Inh [18]	%Inh [19]	%Inh [20]
CC(=O)Nc1cn2nc(Oc3cccc(NC(=O)c4cccc(C(F)(F)F)c4)c3)ccc2n1	11%	5%	0%	32%	8%	52%	0%	0%	23%	0%	0%	0%	0%	0%	0%	0%	0%	0%	18%	17%
O=C(Nc1c(F)cccc1F)c1cc(C(=O)c2ccccc2F)c[nH]1 [GSK1326180]	34%	49%	0%	25%	0%	5%	3%	8%	0%	18%	0%	0%	0%	9%	0%	4%	2%	20%	11%	14%
CN(c1ccc(NC(=O)N2CCN(CCCN3CCOCC3)CC2)cc1)c1ccnc(Nc2ccc(CS(C)(=O)=O)cc2)n1.Cl [GW830899]	0%	26%	32%	55%	0%	29%	25%	0%	0%	3%	0%	0%	39%	23%	0%	0%	43%	0%	0%	0%
COc1ccc(C)c(Nc2ccnc(Nc3ccc(-c4cnc[nH]4)cc3)n2)c1.Cl [GW784041]	0%	33%	33%	67%	8%	22%	2%	0%	0%	11%	0%	0%	15%	30%	12%	0%	25%	0%	16%	12%
COC(=O)Nc1nc2cc(Oc3ccc(NC(=O)Nc4cccc(SC)c4)cc3)ccc2[nH]1.Cl [GW697999]	56%	62%	20%	40%	0%	4%	0%	0%	0%	0%	0%	0%	0%	1%	11%	4%	0%	0%	3%	10%
CC(C)(C)c1ccc(C(=O)Nc2cn3cc(-n4ccnc4)ccc3n2)cc1	2%	4%	0%	95.3%	37%	0%	0%	10%	0%	0%	24%	10%	0%	7%	15%	0%	10%	23%	0%	12%
Cc1nn2c(=O)cc(N3CCO[C@H](C)C3)nc2n1Cc1cccc(Cl)c1Cl [GSK2373693]	0%	83%	4%	0%	23%	14%	62%	43%	0%	0%	0%	0%	48%	0%	74%	13%	24%	12%	14%	2%
Fc1cc(Cl)ccc1Nc1ccnc2cc(-c3ccc(CN4CCSCC4)o3)ccc12 [GW560106]	30%	59%	9%	74%	27%	22%	0%	0%	0%	0%	0%	0%	97.6%	14%	13%	21%	23%	0%	24%	19%
